Source: PubChem BioAssay
In the library only some 2% were active in any assay of this set; here they are far more common.
LYPLA2 inh: LYPLA2 (human) inhibition in PME1 counter-screen; inhibition, % at 5.9 µM; 320,000 compounds, 0.38% hits; recombinant LYPLA2, FP-Rh probe fluorescence polarization;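 active = inhibition above the screen-wide mean plus 3 SD, limit set per campaign, cut at about 26% in these data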
PREPL inh: human PREPL enzyme inhibition | inhibition, % at 5.96 µM | 320,000 compounds, 0.68% hits | AID 2751 | recombinant PREPL, fluorescence polarization activity-based probe; in the data active = inhibition above about 43%
PME-1 primary: PME-1 (human) inhibition. Q9Y570. recombinant PME-1, FP-Rh probe fluorescence polarization. inhibition, % at 5.9 µM. 320,000 compounds, 0.53% hits;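 active = inhibition above the campaign mean of all compounds plus 3 SD, cut at about 26% in these data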;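 also: competitive labeling of PME-1 active site by serine hydrolase directed probe; inhibitors block probe labeling so polarization falls and inhibition rises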
Fam108B inh: counter-screen for RBBP9 inhibitors: inhibitors of mouse Fam108B | recombinant Fam108B, FP-Rh probe fluorescence polarization | inhibition, % at 9.51 µM | 300,000 compounds, 0.33% hits | AID 1947;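 active = inhibition above the screen mean inhibition plus 3 SD, computed separately per campaign, cut at about 18% in these data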;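 also: inhibitors lower polarization as less probe binds the enzyme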
GSTO1 counter: counter-screen for RBBP9 inhibitors: inhibitors of human GSTO1 | P78417 | recombinant GSTO1, activity-based probe fluorescence polarization | inhibition, % at 5.96 µM | 300,000 compounds, 1.1% hits | AID 1974;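 active = inhibition above the campaign mean inhibition plus 3 SD, cut at about 35% in these data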
LYPLA1 counter: LYPLA1 (human) inhibition in PME1 counter-screen. O75608. inhibition, % at 5.9 µM. 320,000 compounds, 0.16% hits. recombinant LYPLA1, FP-Rh probe fluorescence polarization;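 active = inhibition above the mean of all tested compounds plus 3 SD, set per campaign, cut at about 14% in these data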;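 also: inhibitors block serine hydrolase probe labeling of LYPLA1 so polarization falls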
Target sequence (O75608 whole entry, looked up): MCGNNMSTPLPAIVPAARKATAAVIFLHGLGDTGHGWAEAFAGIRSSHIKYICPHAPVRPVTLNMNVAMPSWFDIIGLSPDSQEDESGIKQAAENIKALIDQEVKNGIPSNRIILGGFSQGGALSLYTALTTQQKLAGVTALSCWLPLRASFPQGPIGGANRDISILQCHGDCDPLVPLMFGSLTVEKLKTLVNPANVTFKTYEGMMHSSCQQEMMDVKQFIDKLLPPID
Of the large screens only hits and unclear results are named; the others gave an inactive call; ! = not active in a repeat.

Cc1ccc2nc(CSc3nc(C)cc(C)c3C#N)[nH]c2c1	PREPL inh 58
N#CC1=C(N)Oc2n[nH]c(-c3ccccc3)c2C1c1cccnc1 (centres undefined)	none
O=C1Nc2ccc([N+](=O)[O-])cc2OC1CCN1CCN(Cc2ccccc2)CC1 (centres undefined)	none
C=CCNC1=C(Cl)C(=O)c2ccccc2C1=O	GSTO1 counter 68
O=c1cc(CSc2nc(NCc3ccccc3)c3ccccc3n2)nc2ccc(Cl)cn12	GSTO1 counter 42
Cc1ccc(NC(=S)NNc2ccc(C(=O)O)cc2[N+](=O)[O-])cc1C	GSTO1 counter 36
O=C(C[n+]1ccc(C(=O)N/N=C/c2ccc(OCc3ccccc3)cc2)cc1)c1ccccc1	PREPL inh 50
CC(/C=N/NC(=O)c1nnn(-c2nonc2N)c1CN1CCCCC1)c1ccccc1 (centres undefined)	none
CCC(=O)OCC(=O)N=c1sccn1Cc1ccccc1Cl	none
Cc1ccc(C2(C)NC(=O)N(CC(=O)Nc3cc(S(=O)(=O)N4CCCCC4)ccc3OC(C)C)C2=O)cc1 (centres undefined)	none
CN1/C(=C/C=C(C#N)C#N)C(C)(C)c2ccccc21	PME-1 primary 51
N#C/C(=C\c1ccc(N2CCOCC2)o1)c1nc2ccccc2[nH]1	none
O=C(O)c1cc(NS(=O)(=O)c2ccc(F)cc2)cc(NS(=O)(=O)c2ccc(F)cc2)c1	none (no result: LYPLA2 inh, PME-1 primary, Fam108B inh, GSTO1 counter, LYPLA1 counter)
O=C(CSc1cccc(C(F)(F)F)c1)Nc1cc(S(=O)(=O)N2CCCC2)ccc1Cl	PME-1 primary 49
CC(C)=CCc1cc(-c2oc3cc(O)cc(O)c3c(=O)c2O)ccc1O	PME-1 primary 34.1
Cc1ccc(S(=O)(=O)N(CC(=O)NCC2CCCO2)c2cccc([N+](=O)[O-])c2)cc1 (centres undefined)	none
Cc1ccc(NC(=O)CSc2ncc3ccccn23)cc1C	none
O=C1CC(c2ccc(Cl)cc2)c2c(O)cc(O)cc2O1 (centres undefined)	GSTO1 counter 37.4
COc1ccc(/C=C/c2c(-c3ccc(OC)cc3)oc3cccnc23)cc1	PME-1 primary 27
O=[N+]([O-])c1cc(CN2CCCC2)c2cccnc2c1O	GSTO1 counter 46.7
C=CCOc1c(Br)cc(/C=N/Nc2ccc(C(=O)O)cc2)cc1OCC	PME-1 primary 48
O=C(COc1ccc2ccccc2c1)Nc1cccc(C(=O)Nc2ccccc2C(=O)O)c1	none
COC(=O)CCCC1=CC2=C(c3ccccc3)C(=O)C(C)(OC(=O)C3CCCC3)C(=O)C2=CN1c1ccccc1 (centres undefined)	GSTO1 counter 35
Cc1c(Cl)ccc2sc(NC(=O)c3ccco3)nc12	none
CC(OC(=O)c1ccc2c(=O)n3c(nc2c1)CCC3)C(=O)NC1CCCCC1C (centres undefined)	none
CC1=C([N+](=O)[O-])C(c2cccc(Br)c2)C2=C(N1)c1ccccc1C2=O (centres undefined)	PME-1 primary 33.5
N=C1/C(=C\c2coc3ccc(O)cc3c2=O)C(=O)N=C2SC=CN12	GSTO1 counter 57
COc1cc(C(=O)NCc2nnc(SCC(=O)NC3CCCC3)o2)cc(OC)c1OC	none
CSc1ccccc1C(=O)NCCCn1ccnc1	PME-1 primary 144
CCN(CC)S(=O)(=O)c1cccc(C(=O)N/N=C/c2cccc(O)c2O)c1	GSTO1 counter 43.0
CCOc1cc(C(c2c(C)[nH][nH]c2=O)c2c(C)[nH][nH]c2=O)ccc1OC(=O)c1cccc([N+](=O)[O-])c1	PREPL inh 86.2
COc1cc(/C=C/c2ccc3cccc(O)c3n2)ccc1O	PME-1 primary 34
COc1ccc(/C=N/NC(=O)CN2CCN(Cc3ccccc3)CC2)cc1Br	none
COc1ccc(CCC(=O)Nc2ccc3c(c2)OCO3)cc1OC	GSTO1 counter 35
O=C(Cc1cc(=O)[nH][nH]1)N/N=C/c1cccc(Cl)c1Cl	GSTO1 counter 35!
Cc1noc(C)c1CSc1nc2ccccc2nc1NS(=O)(=O)c1ccc(Cl)cc1	PME-1 primary 27
